D2 PAM-1: human D2 receptor positive allosteric modulation; DiscoveRx D2 beta-arrestin cells, luminescence, 90 min; 100% = 57 uM dopamine signal; 360,000 compounds, 0.23% hits; potentiation, % (test concentration not listed); P14416; in the data active = potentiation above about 50%; inconclusive = mostly about 30% to 49%
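PathHunter D2 cells, attached overnight at 37 deg C, received compound in DMSO plus dopamine at EC20 (50 nM final) for 90 min at 37 deg C. Beta-arrestin recruitment was read as luminescence after 1 h with detection reagent at ambient temperature.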
D2 ag-1: activates the human D2 dopamine receptor; P14416; HEK293 T-REx D2 cells, calcium flux agonist mode; activation, % at 2 µM; 340,000 compounds, 0.53% hits;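 active = activation over 3 SD above normal in the single-dose calcium agonist read, cut at about 30% in these data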
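Tetracycline-induced HEK293 Trex cells with D2 receptor force-coupled to calcium signaling, plated overnight at 30 C and loaded with no-wash calcium dye. Calcium flux read kinetically for 180 s after compound addition; responses flag agonists.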
D2 PAM-2: positive allosteric modulators of human D2 dopamine receptor. P14416. HEK293 T-REx D2, calcium flux, EC20 dopamine potentiation. potentiation, % at 10 µM. 340,000 compounds, 0.34% hits;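 active = potentiation over 3 SD above the plate norm, cut at about 30% in these data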
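Calcium flux readout, no-wash dye, 1 read/s. Inducible HEK293 Trex D2 line, overnight 30 C. Compound alone 180 s (agonist flags), then EC20 dopamine, another 180 s to score potentiation.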
D2 ag-2: activates the human D2 dopamine receptor; P14416; DiscoveRx PathHunter D2 beta-arrestin, luminescence, 90 min; 100% = 57 uM dopamine signal; activation, % (test concentration not listed); 360,000 compounds, 0.084% hits; AID 624465; in the data active = activation above about 40%; inconclusive = between about 15% and that limit
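Agonist mode: compounds alone added to overnight-plated D2 PathHunter cells for 90 min at 37 C, with 57 uM final dopamine (EC100) defining full response. Beta-arrestin recruitment detected by chemiluminescent reagent, read after 1 h at ambient temperature.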
D2 antag: D2 dopamine receptor (human) antagonism. P14416. HEK293 TREx D2 cells, calcium flux, dopamine EC80. inhibition, % at 10 µM. 340,000 compounds, 2% hits. AID 485344; in the data active = inhibition above about 30%; inactive = below that, where a call was filed
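Tetracycline-induced HEK293 T-REx cells expressing D2 force-coupled to calcium signalling were dye-loaded, exposed to compound for 180 s, then challenged with an EC80 of dopamine; calcium flux was followed kinetically for a further 180 s.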
D3 ag: confirmation of human D3 dopamine receptor agonists, beta-arrestin. Potency, µM (highest dose often 76.9 µM), hits mostly activators. 2,300 compounds, 4% hits. shares compounds with D2 ag-1. DiscoveRx D3 beta-arrestin cells, luminescence, 90 min. AID 720506; also: nearly all actives have a fitted effect of over 70% in size
Target sequence (P35462 whole entry, looked up): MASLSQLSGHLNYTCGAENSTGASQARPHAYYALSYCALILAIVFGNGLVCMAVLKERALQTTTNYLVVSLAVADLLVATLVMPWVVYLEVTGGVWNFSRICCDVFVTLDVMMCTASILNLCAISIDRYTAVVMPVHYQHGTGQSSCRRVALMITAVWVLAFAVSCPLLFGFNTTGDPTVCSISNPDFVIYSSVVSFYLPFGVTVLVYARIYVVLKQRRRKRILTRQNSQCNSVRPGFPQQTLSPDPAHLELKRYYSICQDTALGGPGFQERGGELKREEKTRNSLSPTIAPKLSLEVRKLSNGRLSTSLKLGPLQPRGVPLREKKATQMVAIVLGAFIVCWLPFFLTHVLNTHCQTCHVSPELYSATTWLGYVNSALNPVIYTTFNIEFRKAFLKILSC
D2 ag-3: activates human D2 dopamine receptor in D3 counterscreen; Potency, µM (doses to about 76.9 µM), most hits filed as activators; shares compounds with D2 ag-1; AID 720507; 2,300 compounds, 5.9% hits; DiscoveRx PathHunter D2 beta-arrestin, luminescence, 90 min; response scale: percent relative to full dopamine signal; also: nearly all actives have a fitted effect of over 70% in size
Numbers stand for hits; – = inactive; ? = inconclusive; · = not tested or not shown; ! = a repeat was not active. A selection: hits, their analogues and other compounds. The true share with any hit is near 2.4%. Unless noted, calls follow the shape of the dose curve; as a rule, active = well fitted activation curve with a large enough effect; inconclusive = small, poorly fitted or top-dose-only effect; inactive = flat fitted curve, though single readings scatter.

SMILES	D2 PAM-1	D2 ag-1	D2 PAM-2	D2 ag-2	D2 antag	D3 ag	D2 ag-3
Cc1c(O)c(=O)ccn1C	–	56.9!	–	–	31.4!	–	–
COc1ccc(NC(=O)C2=CC(c3ccc(C)cc3)=NS(=O)(=O)N2C)cc1OC	–	–	–	–	–	·	·
CN1C(=O)[C@@H]2[C@H](C1=O)[C@@H]1C(=O)Nc3ccccc3C(=O)N1[C@@H]2c1ccc(Br)cc1	–	–	–	–	–	·	·
CCCCN(CC)CCCNC(=S)Nc1ccc2nc(N3CCN(CC)CC3)cc(C)c2c1	–	60	–	–	41	?	–
CC(CCN1CCN(c2ccccc2)CC1)c1ccccc1 (stereo not drawn)	–	30.7	–	–	72.6	–	–
COc1ccc(CCC(C)Nc2ccccc2F)cc1 (stereo not drawn)	–	–	–	–	–	·	·
CCOC(=O)NC(=O)CSc1nc(-c2ccc(C)c(C)c2)cn1-c1ccccc1	–	–	–	–	–	–	–
Cc1ccccc1-c1ccc(/C=C2/SC(N3CCOCC3)=NC2=O)o1	?	73	–	49	83	–	?
C=CCNC(=S)NNC(=O)c1ccc(OCCC)cc1	–	–	–	–	–	·	·
Cc1nc2c([nH]1)C1(CCN(Cc3ccccc3)CC1)C(C#N)=C(N)O2	–	71	–	?	60	–	–
CCOc1ccc(S(=O)(=O)NCCC(=O)NCCOc2ccccc2)cc1	?	–	–	–	–	·	·
C=CCNCc1cc(=O)n2c(-c3ccccc3)csc2n1	–	47.1	–	–	–	–	–
CCN(C(=O)CSc1nnc(-c2ccc(C)cc2)n1N)c1c(N)n(Cc2ccccc2)c(=O)[nH]c1=O	–	–	–	–	–	–	–
CC(C)(C)OC(=O)C[C@H]1C/C=C\C[C@@H](CC(=O)NCCO)C(=O)NCCOC1=O	–	·	·	–	·	·	·
CCC(=O)N1CCC1(C)C(=O)Nc1cc(-c2ccccc2)nn1C (stereo not drawn)	–	·	·	–	·	·	·
Cc1cnc(C(=O)N2CCCC(N3CCN(c4cccc(C(F)(F)F)c4)CC3)C2)cn1 (stereo not drawn)	–	–	–	–	–	–	–
COc1cc(CNCCCN2CCOCC2)cc(Br)c1OCc1ccc(Cl)cc1	–	–	–	–	–	·	·
COc1cccc(C(C)NC(=O)Nc2ccccc2Cl)c1 (stereo not drawn)	–	–	–	–	–	–	–
CCN1C(=O)c2ccc(C(=O)Nc3cccc(C(=O)O)c3)cc2C1=O	–	–	–	–	–	·	·
CCOC(=O)N1CCC(NCCNC(=O)c2ccco2)CC1	–	75.7	–	–	38.2	–	–
OC(COCC1COc2ccccc2O1)CN1CCN(c2ccccc2)CC1 (stereo not drawn)	–	66.9	–	?	59.9	?	?
Cn1cccc1C(=O)NC1CCCCCC1	–	–	–	–	–	·	·
O=C(COC(=O)/C=C/c1cccc(C(F)(F)F)c1)NCc1ccc(F)cc1	–	–	–	–	–	·	·
O=C(NCCCN1CCCC1=O)c1ccc(NS(=O)(=O)c2ccc(F)cc2)cc1	–	–	–	–	–	–	–
CCOC(=O)c1oc2c(c1C)C(=O)CCC2	–	–	–	–	–	–	–
SMILES	D2 PAM-1	D2 ag-1	D2 PAM-2	D2 ag-2	D2 antag	D3 ag	D2 ag-3
O=C(NCC1CCCO1)c1cc([N+](=O)[O-])ccc1N1CCC(Cc2ccccc2)CC1 (stereo not drawn)	–	–	–	–	–	·	·
CCc1ccccc1NC(=O)CCCN1C(=O)c2cccnc2C1=O	–	41.1	–	–	–	–	–
O=C(Nn1cnnc1)c1ccncc1	–	–	–	–	–	–	–
CCc1nnc(NC(=O)c2ccc(-c3ccc(C(C)=O)cc3)o2)s1	–	–	–	–	–	–	–
O=C(COC(=O)/C=C/c1ccc(F)cc1)Nc1ccc(S(=O)(=O)N2CCOCC2)cc1	–	·	·	–	·	·	·
O=C(C1CCCN(Cc2cccnc2)C1)N1CCCCC1 (stereo not drawn)	–	–	–	–	–	–	–
c1ccc(CCCN2CCN(c3ccccc3)CC2)cc1	–	–	–	–	78.9	–	–
O=C(Nc1nc(-c2ccccc2)cs1)c1ccco1	–	–	–	–	–	·	·
Cn1c(=O)c2[nH]c(N3CCN(c4ccccn4)CC3)nc2n(C)c1=O	·	–	–	·	–	–	–
N#Cc1c(/N=C\c2ccc(O)c([N+](=O)[O-])c2)sc2c1CCCC2	–	66.6	–	?	–	?	–
COc1ccc(S(=O)(=O)Nc2ccc3c(c2)n(C)c(=O)n3C)cc1F	–	–	–	–	–	·	·
CCOC(=O)Cc1csc(NC(=O)c2csc(C)c2)n1	–	61.4	–	–	–	–	–
O=C(CCc1nnc2n(Cc3ccc(F)cc3)c(=O)c3ccccc3n12)N1CCN(c2ccccn2)CC1	–	53.0	–	–	–	–	–
CC(=O)c1cc2c(C)c(C(=O)c3ccccc3)oc2cc1O	–	35.6	–	–	–	–	–
COc1ccc(CN2CCN(c3ncccn3)CC2)c(OC)c1	–	56	–	45	69	?	?
CCS(=O)(=O)Nc1cc(-c2cn3ccc(C)cc3n2)ccc1C	·	–	–	·	·	·	·
Cc1ccc(NC(=O)C2CCN(S(=O)(=O)c3c(C)noc3/C=C/N(C)C)CC2)cc1	–	–	–	–	–	·	·
N#Cc1ccc(C2=CC(=O)C[C@H](c3ccc(F)cc3)C2)cc1	–	–	–	–	–	–	–
COc1ccc(CCN2CC(C(=O)N(C)CC(=O)Nc3ccc(Cl)c(C(F)(F)F)c3)CC2=O)cc1OC (stereo not drawn)	–	–	–	–	–	–	–
CCn1c(SCC(=O)Nc2ccc(C(C)=O)cc2)nc2ccccc21	–	–	–	–	–	·	·
CC(C)(C)OC(=O)N1CCC(NC(=O)c2[nH]cnc2C(=O)Nc2ccc(Cl)cc2)CC1	–	–	–	–	–	–	–
O=C(Nc1ccc2c(c1)OCO2)O[C@@H]1C[C@H]2CCC(=O)N3CC[C@@H](C1)[C@@H]23	–	–	–	–	–	·	·
COc1cc(CC(=O)Nc2ccc3nc(C)sc3c2)cc(OC)c1OC	–	55.9	–	–	–	–	–
CC(C)OCc1cc(CN2CCN(c3ccccc3)CC2)c(O)c2ncccc12	·	–	–	·	·	·	·
Cc1ccc(S(=O)(=O)N2CCN(C(=O)COC(=O)CSc3cc(C)ccc3C)CC2)c(C)c1	–	–	–	–	–	–	–
COc1ccc(NC(=O)c2cc(C3CCCCN3S(=O)(=O)c3ccc(C#N)cc3)on2)c(C)c1 (stereo not drawn)	–	·	·	–	·	·	·
Cc1ccccc1-c1nnc(SCC(=O)Nc2cccnc2Cl)o1	–	·	·	–	·	·	·
COc1ccc(C(=O)NCC(=O)N/N=C/c2cn[nH]c2-c2ccccc2)cc1	–	–	·	–	–	–	–
CCC(=O)N1CCCC(C)(C(=O)Nc2ccc(C)c(C)c2)C1 (stereo not drawn)	–	·	·	–	·	·	·

From PubChem
